Here are results for 61 molecules from the supplement of paper PMC9446081.

About 220 (0.56%) of roughly 39,000 compounds showed activity. The sample as a whole holds a higher share of actives than the screen did.
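Further: Wild-type cells incubated without shaking, value is the mean of two biological replicates.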

The test system of the test is Escherichia coli K-12 BW25113. Kind of test: relative growth (OD600 normalised to plate interquartile mean) (fraction); higher = less growth inhibition, active = 0.2 or less. As to conditions: 50 µM; LB; incubation time: overnight (16-24 h).
Regarding `COC(=O)C(=C1OC(=O)C(c2ccccc2)=C1O)c1ccccc1`, the relative growth is 0.951 (inactive).
Regarding `C[C@H]1CN([C@@H](C)CO)S(=O)(=O)c2ccc(C3=CCCC3)cc2O[C@@H]1CN(C)S(=O)(=O)c1ccc(F)cc1`, the relative growth was 1.02 (inactive).
As for `CCN1CCN(C(=O)NC(C(=O)NC2C(=O)N3C(C(=O)O)=C(CSc4nnnn4C)CSC23)c2ccc(O)cc2)C(=O)C1=O` (stereo unspecified), the figure is 0.046 (active).
As for `NC[C@H]1O[C@H](O[C@@H]2[C@H](O)[C@@H](O[C@H]3O[C@H](CO)[C@@H](O)[C@H](N)[C@H]3O)[C@H](N)C[C@@H]2N)[C@H](O)[C@@H](O)[C@@H]1O`, the relative growth was 0.983 (inactive).
For the molecule `COCC#Cc1ccc2c(c1)O[C@@H](CN(C)S(=O)(=O)c1ccc(C)cc1)[C@@H](C)CN([C@H](C)CO)S2(=O)=O`, the relative growth is 1.02 (inactive).
Regarding `COc1ccc(NC(=O)N(C)C[C@H]2OCCCC[C@@H](C)Oc3ccc(NC(=O)c4ccccc4)cc3C(=O)N([C@@H](C)CO)C[C@H]2C)cc1`, the relative growth is 0.994 (inactive).
The result for `Cc1nnsc1-c1onc(C)c1C(N)=O` reads 0.866 (inactive); that for `CC(=O)N[C@H]1CC[C@@H](CCNC(=O)C2CC2)O[C@H]1CO`, 0.943 (inactive).
As for `CCOc1ccc2c(c1)-c1c(ssc1=S)C(C)(C)N2C`, the figure is 0.993 (inactive); as for `Cc1noc(C)c1S(=O)(=O)Nc1ccc2c(c1)CC(=O)N([C@H](C)CO)C[C@H](C)[C@H](CN(C)S(=O)(=O)c1c(C)noc1C)O2`, 1.01 (inactive); as for `CC1CN(c2c(F)c(F)c3c(=O)c(C(=O)O)cn(C4CC4)c3c2F)CC(C)N1` (stereo unspecified), 0.0486 (active).
The result for `COc1ccc(NC(=O)N(C)C[C@@H]2OCCCC[C@@H](C)Oc3ccc(NC(=O)Nc4ccccc4)cc3C(=O)N([C@H](C)CO)C[C@@H]2C)cc1` reads 1.01 (inactive); that for `CC1(C)SC2C(NC(=O)C(C(=O)[O-])c3ccccc3)C(=O)N2C1C(=O)[O-].[Na+].[Na+]` (stereo unspecified), 1.1 (inactive); that for `COC(=O)c1c(C)cc(OC(=O)c2c(C)cc(O)c(C=O)c2O)c(C)c1O`, 0.867 (inactive).
In the case of `C[C@@H]1CN([C@H](C)CO)C(=O)Cc2cc(NC(=O)Cn3cnnn3)ccc2O[C@H]1CN(C)Cc1ccncc1`, the relative growth was 0.971 (inactive).
Turning to `CN1CCN(c2c(F)cc3c(=O)c(C(=O)O)cn(CCF)c3c2F)CC1`, the relative growth is 0.0442 (active).
Consider `C[C@@H]1CN([C@H](C)CO)C(=O)c2ccccc2-c2ccccc2CO[C@@H]1CN(C)S(=O)(=O)c1cn(C)cn1`, for which the relative growth was 0.997 (inactive).
The result for `CNC[C@@H]1Oc2cc(C#CCN(C)C)ccc2S(=O)(=O)N([C@@H](C)CO)C[C@H]1C` reads 0.981 (inactive); that for `NS(=O)(=O)c1ccc(O)c([N+](=O)[O-])c1`, 0.992 (inactive); that for `Cc1noc(C)c1S(=O)(=O)Nc1ccc2c(c1)C(=O)N([C@@H](C)CO)C[C@H](C)[C@H](CN(C)CC1CC1)O2`, 0.999 (inactive).
As for `CC[C@@H](C)CCCC(=O)N[C@@H](CCN)C(=O)N[C@H](C(=O)N[C@@H](CCN)C(=O)N[C@H]1CCNC(=O)[C@H]([C@@H](C)O)NC(=O)[C@H](CCN)NC(=O)[C@H](CCN)NC(=O)[C@H](CC(C)C)NC(=O)[C@@H](CC(C)C)NC(=O)[C@H](CCN)NC1=O)[C@@H](C)O`, the relative growth was 0.262 (inactive).
The result for `CCCCCCCCCCCCCCCCOP(=O)([O-])OCC[N+](C)(C)C` reads 1 (inactive); that for `NCC1OC(OC2C(N)CC(N)C(OC3OC(CO)C(O)C(N)C3O)C2O)C(N)C(O)C1O.O=S(=O)(O)O` (stereo unspecified), 0.0483 (active).
As for `C[C@H](CO)N1C[C@H](C)[C@@H](CN(C)C(=O)Nc2ccc(F)cc2)OCc2ccccc2-c2ccccc2C1=O`, the figure is 0.975 (inactive); as for `C[C@@H]1CCCCO[C@H](CN(C)Cc2ccccc2)[C@H](C)CN([C@@H](C)CO)C(=O)c2cc(NS(=O)(=O)c3cccs3)ccc2O1`, 0.975 (inactive); as for `Cc1ccc(S(=O)(=O)N(C)C[C@H]2Oc3c(NC(=O)NC(C)C)cccc3C(=O)N([C@@H](C)CO)C[C@H]2C)cc1`, 0.992 (inactive).
Consider `N[C@H]1CCN(c2nc3c(cc2F)c(=O)c(C(=O)O)cn3-c2ccc(F)cc2F)C1`, for which the relative growth was 0.17 (active).
The result for `C=CC1=C(C(=O)O)N2C(=O)[C@@H](NC(=O)/C(=N\O)c3csc(N)n3)[C@H]2SC1` reads 0.0321 (active).
As for `CC1=C(C(=O)NCCCN2CCN(c3ccc(F)cc3)CC2)C2(CCN(Cc3ccccc3)CC2)OC1=O`, the figure is 0.567 (inactive).
The result for `C[C@@H]1CN([C@H](C)CO)C(=O)c2cccc(NC(=O)Nc3cccc4ccccc34)c2O[C@H]1CN(C)S(=O)(=O)c1ccccc1` reads 0.987 (inactive); that for `CC(=O)N(C)C[C@@H]1Oc2ncc(C#C[C@@H](C)O)cc2C(=O)N([C@@H](C)CO)C[C@H]1C`, 1.01 (inactive).
Take `COc1ccc(S(=O)(=O)Nc2cccc3c2O[C@@H](CN(C)C(=O)NC(C)C)[C@H](C)CN([C@H](C)CO)C3=O)cc1`: the relative growth was 0.978 (inactive).
As for `O=C1NCCN1c1cccnc1`, the figure is 1.01 (inactive); as for `NCC1CCC(N)C(OC2C(N)CC(N)C(OC3OC(CO)C(O)C(N)C3O)C2O)O1` (stereo unspecified), 0.947 (inactive).
In the case of `C[C@@H]1CN([C@H](C)CO)C(=O)Cc2cc(NC(=O)CCCCCC(=O)Nc3ccccc3N)ccc2O[C@H]1CN(C)C(=O)Nc1cccc2ccccc12`, the relative growth is 0.963 (inactive).
As for `CCNC(=O)[C@@H]1[C@@H](CO)[C@@H]2Cn3c(ccc(-c4cccc(C(=O)N(C)C)c4)c3=O)[C@H]1N2`, the figure is 1.02 (inactive); as for `O=C(CN1CCNCC1)c1ccc(F)cc1`, 1 (inactive); as for `Cc1ccc(S(=O)(=O)N(C)C[C@H]2Oc3ccc(NS(=O)(=O)c4ccccc4)cc3CC(=O)N([C@@H](C)CO)C[C@H]2C)cc1`, 0.993 (inactive).
The result for `COc1ccc(NC(=O)Nc2ccc3c(c2)C(=O)N([C@@H](C)CO)C[C@H](C)[C@H](CN(C)S(C)(=O)=O)O3)cc1` reads 0.991 (inactive); that for `C[C@@H]1CCCCO[C@H](CN(C)C)[C@H](C)CN([C@@H](C)CO)C(=O)c2cc(NS(=O)(=O)c3cn(C)cn3)ccc2O1`, 0.994 (inactive).
On to `Cn1nnnc1SCC1=C(C(=O)[O-])N2C(=O)C(NC(=O)C(O)c3ccccc3)C2SC1.[Na+]` (stereo unspecified), for which the relative growth is 0.0463 (active).
Take `O=C(C[C@@H]1C[C@@H]2c3cc(NS(=O)(=O)c4ccc(F)cc4)ccc3O[C@@H]2[C@H](CO)O1)NC1CCCC1`: the relative growth is 0.992 (inactive).
The result for `C[C@H]1CN([C@@H](C)CO)S(=O)(=O)c2ccc(-c3cncnc3)cc2O[C@@H]1CN(C)C(=O)NC1CCCC1` reads 1 (inactive); that for `CC1CCC2(C)C(C=O)=CCCC2C1(C)CC1OC(O)C(=O)C12CO2` (stereo unspecified), 0.0462 (active).
The result for `NCC[C@@H]1CC[C@H](NC(=O)C2CC2)[C@H](CO)O1` reads 0.995 (inactive).
Take `CCC(=O)O[C@H]1[C@H](O[C@@H]2[C@@H](C)[C@H](O[C@H]3C[C@@](C)(OC)[C@@H](O)[C@H](C)O3)[C@@H](C)C(=O)O[C@H](CC)[C@@](C)(O)[C@H](O)[C@@H](C)C(=O)[C@H](C)C[C@@]2(C)O)O[C@H](C)C[C@@H]1N(C)C`: the relative growth is 0.947 (inactive).
The result for `CON=C(C(=O)NC1C(=O)N2C(C(=O)[O-])=C(CSc3nc(=O)c([O-])nn3C)CSC12)c1csc(N)n1.O.O.O.[Na+].[Na+]` (stereo unspecified) reads 0.0494 (active).
As for `CO[C@@]12[C@H](COC(N)=O)C3=C(C(=O)C(C)=C(N)C3=O)N1C[C@@H]1N[C@@H]12`, the figure is 1.01 (inactive); as for `C[C@H]1CN([C@@H](C)CO)C(=O)c2cc(NC(=O)Nc3ccc(F)cc3)ccc2O[C@H]1CN(C)S(C)(=O)=O`, 1.02 (inactive); as for `COc1ccc(C2=C(NC(=O)c3ccc(OC)cc3-c3cccc(OC)c3)C(=O)c3ccccc3C2=O)cc1`, 1.01 (inactive).
`CC(C)NC(=N)NC(=N)Nc1ccc(Cl)cc1.Cl`: the relative growth was 0.965 (inactive).
As for `CO[C@@H]1CN(C)C(=O)c2cc(NS(=O)(=O)c3cn(C)cn3)ccc2OC[C@@H](C)N(Cc2cccc(F)c2)C[C@@H]1C`, the figure is 1.02 (inactive).
As for `CC[C@H]1OC(=O)[C@H](C)[C@@H](O[C@H]2C[C@@](C)(OC)[C@@H](O)[C@H](C)O2)[C@H](C)[C@@H](O[C@@H]2O[C@H](C)C[C@H](N(C)C)[C@H]2O)[C@](C)(O)C[C@@H](C)CN(C)[C@H](C)[C@@H](O)[C@]1(C)O`, the figure is 0.0562 (active); as for `Cc1ccc(S(=O)(=O)N(C)C[C@H]2OCCCC[C@H](C)Oc3ccc(NC(=O)Nc4ccccc4)cc3C(=O)N([C@H](C)CO)C[C@@H]2C)cc1`, 1.07 (inactive).
The result for `CO[C@H]1CN(C)C(=O)c2cc(NC(C)=O)ccc2OC[C@@H](C)N(S(=O)(=O)c2cn(C)cn2)C[C@@H]1C` reads 1.01 (inactive).
As for `C[C@@H]1CN([C@H](C)CO)C(=O)Cc2cc(NC(=O)CCN3CCOCC3)ccc2O[C@H]1CN(C)Cc1ccc(C(=O)O)cc1`, the relative growth is 1.03 (inactive).
Consider `C[C@@H]1CN([C@@H](C)CO)C(=O)Cc2cc(NC(=O)Cc3cn(C)c4ccccc34)ccc2O[C@H]1CN(C)Cc1ccc(C(F)(F)F)cc1`, for which the relative growth is 1.02 (inactive).
For `COc1ccc(S(=O)(=O)N(C)C[C@H]2Oc3cc(C#CC4CCCC4)ccc3S(=O)(=O)N([C@@H](C)CO)C[C@H]2C)cc1`, the relative growth is 1.04 (inactive).
The result for `C[C@H]1CN([C@@H](C)CO)C(=O)c2c(c3ccccc3n2C)-c2ccccc2CO[C@@H]1CN(C)Cc1cccc(F)c1` reads 0.962 (inactive); that for `CN1CCN(CC(=O)N2c3ccccc3C(=O)Nc3cccnc32)CC1.Cl.Cl`, 1.08 (inactive).
The result for `C[C@@H]1CN([C@@H](C)CO)C(=O)c2cc(NC(=O)C3CCCCC3)ccc2O[C@@H](C)CCCCO[C@H]1CN(C)Cc1ccc(C(=O)O)cc1` reads 0.977 (inactive).
